Pf apPOL inh: Pf-apPOL DNA polymerase inhibition. Recombinant Pf-apPOL, molecular beacon fluorescence, 1.5 h. inhibition, % at 10 µM. 0.25% of 210,000 active
mHTT CaM bind: disrupts binding of mutant huntingtin to calmodulin | 3.6% of 190,000 active | AlphaScreen His-mHTT/GST-CaM binding, luminescence | inhibition, % at 15 µM | AID 1671202;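 further: 0% = both proteins with DMSO and 100% = one protein alone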
* = called active by the depositor; . = not tested or not shown. Rows were chosen to be rich in hits. Some 3.5% of all compounds tested hit in one or more screens of this group. No stated cut-off is given here; in the data, active means inhibition above about 50%; inactive means the rest.

SMILES	Pf apPOL inh	mHTT CaM bind
Cc1cccc(S(=O)(=O)NC2CCN(c3ccccc3)C2=O)c1 (stereo unspecified)	59.8*	-15.5
O=[N+]([O-])c1cc(Cl)ccc1N=Nc1cc(F)cc(F)c1O	-1.5	.
Cc1nn(-c2ccc(C(=O)NCc3cccs3)cc2)c2c1C(=O)CC(C)(C)C2	5.8	0.0
Cc1cc2c(cc1C)N[C@]1(C[C@H]3CCCC(=O)N4CC[C@@H](C1)[C@@H]34)C(=Nc1ccccc1C)N2	-1.2	22.0
Cn1nc(COCc2ccccc2)c2c1CCN(C(=O)Cc1cccc(F)c1)C2	-2.4	55.5*
Cc1ccc(C2CC(c3cccs3)=NN2C(=O)CN(C)C(=O)C2CCC2)cc1 (stereo unspecified)	-2.0	50.8*
O=C(Nc1ccc(N2CCCC2)cc1)c1ccc(Br)o1	2.3	61.7*
Cc1cc(C)c2ccc(CO)nc2c1O	-10.7	0.4
COc1ccccc1C1=NN(C(=O)CN2CCCCC2)C(c2cc(C)ccc2C)C1 (stereo unspecified)	-7.1	100.4*
COc1ccc(OC)c(NC(=O)C2c3ccccc3C(=O)N3CCc4ccccc4C23)c1 (stereo unspecified)	-6.6	16.0
O=C1NC(=Nc2ccccc2)S/C1=C/c1cc(Br)cc(Cl)c1O	-3.0	96.0*
COc1cc(NC(=O)N2CC(C)Oc3ccc(C)cc32)cc(OC)c1OC (stereo unspecified)	-9.4	4.6
Ic1ccc(C2=CC(c3cccs3)n3ncnc3N2)cc1 (stereo unspecified)	3.4	0.0
COc1ccc(C2Cn3nc(-c4nc(C(C)(C)C)no4)cc3CO2)cc1 (stereo unspecified)	-8.1	-2.9
CCN(CC)C(=O)CC[C@H]1CC[C@]2(CCCN(S(=O)(=O)c3ccccc3)C2)O1	-5.8	98.5*
Cc1ccc(S(=O)(=O)N2CCc3nc(NC(=O)c4cccnc4)sc3C2)cc1	-3.8	-0.6
COc1cccc(N=Cc2cc([N+](=O)[O-])cc(OC)c2O)c1	8.2	76.0*
Cc1cc2ncn(CC(O)COc3c(C)cccc3C)c2cc1C (stereo unspecified)	-6.0	46.4
Cc1nc2c(C(=O)NC3CC3)cnn2c(C)c1Cc1ccccc1Cl	-6.1	58.0*
Cc1oc2cc3oc(=O)c(C)c(C)c3cc2c1-c1ccccc1	12.9	-10.0
Cc1ccc(O)c(N=Cc2cccc([N+](=O)[O-])c2O)c1	-1.0	20.0
CN1CCCc2cc(CCNC(=O)C(=O)NCc3cccs3)ccc21	-1.3	17.2
COc1ccc(C(C(=O)Nc2ccc3c(c2)OCO3)N(C)C(=O)CNC(C)=O)cc1 (stereo unspecified)	-4.3	2.0
N#CC1=C(N)Oc2cc(O)c(C=Nc3ccc(Br)cc3)cc2C1c1ccco1 (stereo unspecified)	0.6	100.0*
Cc1ccc(C)c(C2=NN(C(=O)CN3CCOCC3)C(c3ccccc3F)C2)c1 (stereo unspecified)	-2.1	62.2*
SMILES	Pf apPOL inh	mHTT CaM bind
COc1cccc(C2CC(c3ccccc3Cl)Nc3nc(N)nn32)c1 (stereo unspecified)	-2.8	29.7
CC(C)(C)c1cc(Cl)c(O)c(N=Cc2cc3c(cc2[N+](=O)[O-])OCO3)c1	0.9	85.0*
CC(C)CN1CCc2nc(N3CCOCC3)nc(Oc3ccccc3F)c2C1	-0.3	22.3
O=C(Nc1cccnc1)c1cc2nc(-c3ccc(Br)cc3)cc(C(F)(F)F)n2n1	-5.8	4.0
O=C(Cc1nc(-c2ccccn2)n[nH]1)Nc1cccc(F)c1	-13.0	99.2*
CC(C)(C)n1nc2c(c1-n1cccc1)CN(C(=O)c1cc(-c3ccco3)[nH]n1)C2	81.5*	99.0*
O=C(CN(C1CCCCC1)S(=O)(=O)c1ccccc1)N1CCCCCC1	46.4	2.3
O=[N+]([O-])c1ccccc1S(=O)(=O)Nc1ccc(Cl)c(Cl)c1	-10.9	4.9
c1ccc2c(N3CCN(c4ncnc5ccccc45)CC3)ncnc2c1	56.8*	-4.4
O=C(Cc1nc(-c2ccccc2)n[nH]1)Nc1ccc(F)cc1	2.1	-2.6
CCc1cccc(NC(=O)N2CCc3cn(CC)c4cccc(c34)C2)c1	-2.0	1.4
Oc1c(C(c2ccncc2)N2CCOCC2)ccc2cccnc12 (stereo unspecified)	-5.5	100.0*
O=C(Cc1ccccc1)Nc1ccc(S(=O)(=O)N2CCCC2)cc1	-8.3	0.9
CC(C)c1noc(C2CCCCN2CC(=O)Nc2ccccn2)n1 (stereo unspecified)	-0.7	-2.9
O=C(Nc1ccc2c(c1)OCO2)N1CCCC(c2nnc(Cc3ccccc3)s2)C1 (stereo unspecified)	-14.8	4.1
Cc1[nH]c2ccccc2c1C(C[N+](=O)[O-])c1ccc(F)cc1 (stereo unspecified)	-5.8	54.0*
Cc1cccc(-c2noc(C3CCCN3C(=O)COc3ccccc3)n2)c1 (stereo unspecified)	0.4	23.5
CCN(CC)c1ccc(N=C2C(=O)Nc3ccccc32)cc1	-38.8	100.0*
Cc1oc(C(=O)O)cc1COc1ccc2c(C)c(C)c(=O)oc2c1C	-5.8	8.0
CC(C)c1cc(C2CCCN2Cc2cc(Cl)ccc2O)no1 (stereo unspecified)	-6.8	-18.3
O=C(NN=Cc1ccccn1)C(=O)Nc1ccc(Cl)cc1Cl	-3.8	.
COc1cccc(C2CC(c3ccc(OC(F)F)cc3)n3ncnc3N2)c1 (stereo unspecified)	-1.6	26.0
O=C(c1ccco1)N1CCN(C(=O)c2csc3c2CCCC3)CC1	-2.9	-4.5
O=C(NNC(=O)c1cc2cc(Br)ccc2oc1=O)c1ccc(O)cc1O	72.7*	54.5*
CC(C)c1noc(C2CCCN2Cc2ccccn2)n1 (stereo unspecified)	-5.3	56.8*
SMILES	Pf apPOL inh	mHTT CaM bind
CCOC(=O)Oc1ccc2c(=O)c(-c3ccc(OC)cc3)c(C)oc2c1	0.7	6.0
COc1ccc(C(OCC2OC(n3ccc(N)nc3=O)CC2O)(c2ccccc2)c2ccc(OC)cc2)cc1 (stereo unspecified)	-19.6	.
O=C(Nc1cccc(C(F)(F)F)c1)c1ccc2c(c1)OCCO2	-3.1	-7.0
COc1cc(SC)ccc1C(=O)NCc1ccc(Cl)cc1	-6.1	-9.0
O=C(O)CC1SC(c2ccc3c(c2)OCO3)=NC1=O (stereo unspecified)	51.8*	.
CCN1CCN(Cc2noc(-c3ccc(OC)cc3)n2)CC1	-0.4	-1.8
CCn1nccc1C(=O)N1CCCC2(C1)Nc1ccccc1NC2=NCc1ccccc1 (stereo unspecified)	-11.1	35.7
CC(=O)N(C)CC(=O)N1N=C(c2ccc(C)c(C)c2)CC1c1ccccc1 (stereo unspecified)	-1.9	53.8*
COc1ccc(C(=O)Nc2ccccc2)cc1S(=O)(=O)Nc1cccc([N+](=O)[O-])c1	0.0	27.2
CC1=C(C(=O)Nc2ccc(C)cn2)C(c2ccccc2C(F)(F)F)C2=C(CCCC2=O)N1 (stereo unspecified)	2.4	8.0
COc1ccc(C2CC(O)(c3ccccc3)Oc3c(C)ccc(C(C)C)c32)cc1 (stereo unspecified)	1.6	54.7*
CCOC(=O)c1sc2ccccc2c1S(=O)(=O)Nc1ccc2c(c1)OCO2	-4.6	-0.7
Cc1cc([N+](=O)[O-])c(N2CCCC2)cc1NC(=O)c1cccc(Br)c1	-11.6	48.0
